What all share (assay type): functional
Assay [1] concerns Plasmodium falciparum. Kind of assay: GSK_TCMDC: Inhibition of Plasmodium falciparum 3D7 in whole red blood cells, using parasite LDH activity as an index of growth. Test compounds present at 2uM.
The test system of assay [2] is Plasmodium falciparum. In words: GSK_TCMDC: Inhibition of Plasmodium falciparum Dd2 in whole red blood cells, using parasite LDH activity as an index of growth. Test compounds present at 2uM.
The subject of assay [3] is HepG2. Kind of assay: GSK_TCMDC: Percent inhibition of human HepG2 cell line. Test compounds present at 10uM.

The Inhibition is the percentage by which the read-out fell short of the control. A higher Inhibition goes with a strong effect. On to `O=C(c1cc2cccc([N+](=O)[O-])c2[nH]1)N1CCC(CCN2CCC(c3c[nH]c4ccccc34)CC2)CC1`, for which the Inhibition is given as 89% in assay [1], 24% in assay [2] and 45% in assay [3].

As for `O=C(c1cccc(-c2cccc(-c3nc4cc(C(F)(F)F)ccc4[nH]3)c2)c1)N1CCCCC1CN1CCC(O)C1` (configuration not stated), the results for the Inhibition in assay [1], in assay [2] and in assay [3] were 91%, 100% and 51%, respectively.

With `CC(=O)Nc1ccc(Nc2cc(C)nc(Nc3ccc(NC(C)=O)cc3)n2)cc1`, the Inhibition in assay [1] stood at 99%; in assay [2] it was 65%; in assay [3], 4%.

In the case of `Cn1nc(-c2ccc(CN[C@@H]3CCc4ccc(O)cc43)cc2)c2cnc(NC3CCCC3)nc21`, the Inhibition in assay [1] is 97%; in assay [2], 8%; in assay [3], 12%.

Take `COc1ccc(CNC2CCN(C)CC2)cc1-c1ccc(OC)c(S(=O)(=O)NCc2ccccc2)c1.O=C(O)C(F)(F)F`: the Inhibition turned out to be 99% in assay [1], 95% in assay [2] and 10% in assay [3].

On to `Cc1cc(N2CCCC2)nc(NC(=N)Nc2cccc(C(F)(F)F)c2)n1`, for which the results for the Inhibition in assay [1], in assay [2] and in assay [3] were 100%, 100% and 33%, respectively.

For `O=C(NCCNc1noc(-c2sccc2Br)n1)c1ccc(Cl)cc1`, the Inhibition is reported as 93% in assay [1], 1% in assay [2] and 0% in assay [3].

For `N.Nc1nc2c(ncn2COC2COP(=O)(O)OC2)c(=O)[nH]1` (configuration not stated), the Inhibition is on record as 81% in assay [1], 54% in assay [2] and 7% in assay [3].

Regarding `O=C(Nc1cccc(CN2CCCN(Cc3ccc(O)cc3)CC2)c1)c1cccc(F)c1.O=C(O)C(F)(F)F`, the Inhibition is reported as 92% in assay [1], 4% in assay [2] and 22% in assay [3].

Regarding `N#Cc1ccc(OCCN(Cc2ccccc2C(F)(F)F)c2ccc(C#N)c(C(F)(F)F)c2)cc1`, the Inhibition in assay [1] was 100%; in assay [2], 84%; in assay [3], 69%.

Consider `COc1cccc(-c2cc(C(=O)Nc3cc(Oc4ccc(O)cc4)cc([N+](=O)[O-])c3)on2)c1`, for which the results for the Inhibition in assay [1], in assay [2] and in assay [3] were 89%, 30% and 16%, respectively.

Consider `Cl.N=C(N)c1ccc(-c2cc3ccc(C(=N)N)cc3[nH]2)cc1`, for which the Inhibition was determined as 99% in assay [1], 99% in assay [2] and 18% in assay [3].

Take `COc1cccc2c(Oc3ccccc3C)ccnc12`: the Inhibition was determined as 85% in assay [1], 45% in assay [2] and 0% in assay [3].

For `O=C(N[C@@H](Cc1ccccc1)[C@H](O)CNCCC(F)(F)F)c1cccc(CCC2CC2)c1`, the results for the Inhibition in assay [1], in assay [2] and in assay [3] were 87%, 13% and 0%, respectively.

With `COc1cc(CCNC(=N)/C=C/c2ccc(Cl)cc2)ccc1Cl.Cl`, the Inhibition in assay [1] amounted to 100%; in assay [2], 16%; in assay [3] it was 68%.

As to `CCS(=O)(=O)O.Cc1cc(NC(=O)NC(=N)N)ccc1Cl`, the Inhibition is on record as 100% in assay [1], 15% in assay [2] and 11% in assay [3].

As for `c1ccc(-c2nnc(-c3ccccn3)nc2NC2CCCCC2)cc1`, the Inhibition in assay [1] is reported as 97%; in assay [2], 80%; in assay [3] it was 74%.

In the case of `Cl.O=c1nc(NCCCNCc2cc3c(Cl)cc(Cl)cc3[nH]2)[nH]c2ccccc12`, the values for the Inhibition in assay [1], in assay [2] and in assay [3] were 91%, 4% and 10%, respectively.

Take `COc1ccc(C2CC(c3cccs3)=NN2C(=O)COc2cccc3c2CCCC3O)cc1OC` (configuration not stated): the Inhibition is reported as 93% in assay [1], 62% in assay [2] and 5% in assay [3].

For `O=c1c2c([nH]c3cc(Cl)ccc13)CCCC2`, the Inhibition in assay [1] was found to be 96%; in assay [2], 73%; in assay [3] it was 33%.

In the case of `Cn1cnc(CCNC(=O)c2ccc(-c3ccc(-c4nc5cc(C(F)(F)F)ccc5[nH]4)s3)cc2)c1`, the Inhibition in assay [1] is recorded as 100%; in assay [2] it was 99%; in assay [3], 75%.

For the compound `C(=Cc1nc2ccccc2s1)c1ccc2c(c1)OCCO2.Cl`, the values for the Inhibition in assay [1], in assay [2] and in assay [3] were 98%, 96% and 13%, respectively.

Consider `O=C(C=Cc1ccc(Cl)c(Cl)c1)NCCCCCN1CCC(CCNC(=O)c2cccc3ccccc23)CC1`, for which the Inhibition in assay [1] is 85%; in assay [2], 0%; in assay [3], 17%.

For `Br.CC1(C)NC(N)=NC(=N)N1OCCCOc1cccc(Cl)c1`, the Inhibition in assay [1] came to 95%; in assay [2] it was 95%; in assay [3], 65%.

Consider `CN1CCN(CCCN(Cc2csc(-c3ccc(CNCc4ccccc4)cc3)n2)C(=O)Nc2cc(Cl)cc(Cl)c2)CC1.O=C(O)C(F)(F)F`, for which the Inhibition in assay [1] was 100%; in assay [2], 45%; in assay [3], 34%.

Consider `O=C(O)C(F)(F)F.S=C(Nc1cccc(Cl)c1)NC1CCN(c2ccnc3cc(Cl)ccc23)C1` (configuration not stated), for which the Inhibition in assay [1] is 100%; in assay [2], 89%; in assay [3] it was 16%.

As for `Fc1ccc2[nH]c(-c3ccc(-c4ccc(CN5CCC(CCN6CCCCC6)CC5)cc4)cc3)nc2c1.O=C(O)C(F)(F)F`, the Inhibition in assay [1] turned out to be 100%; in assay [2], 100%; in assay [3], 98%.

On to `CC(C)(C)c1ccc(NC(=O)c2ccc(CN3CCCN(Cc4cccc(Cl)c4)CC3)cc2)cc1.O=C(O)C(F)(F)F`, for which the Inhibition in assay [1] is 96%; in assay [2] it was 7%; in assay [3], 43%.

As for `Cc1ccc2c(=NN=CC=Cc3ccccc3)cc(C)[nH]c2c1`, the Inhibition was 92% in assay [1], 13% in assay [2] and 3% in assay [3].

Values taken from ChEMBL document CHEMBL1157539, “Thousands of chemical starting points for antimalarial lead identification” (Nature, 2010).
